The full list was thinned out, with hits kept by preference.
RXFP1 agonist = agonists of human relaxin receptor RXFP1. Potency, µM (series often up to 57.5 µM), for the others: at the top dose activation, actives largely listed as activators. Q9HBX9. actives 0.3% (n = 370,000). HEK293T-RXFP1 cAMP TR-FRET, 30 min; response scale: percent of porcine relaxin response, buffer zero. AID 2676; note: potency is the fitted concentration of half-maximal effect; % is set by controls: 0 for no effect and ±100 for the full control effect; nearly all actives have a fitted effect of over 60% in size
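HEK293T cells stably expressing RXFP1 were pretreated with the PDE4 inhibitor Ro 20174, exposed to compounds for 30 min at 37C, lysed, and cAMP was read by TR-FRET. Data normalized to buffer (basal) and 29 nM porcine relaxin (100%).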
NPSR antagonist = blocks cAMP signaling of the human neuropeptide S receptor. Potency, µM (top dose mostly 38.3 µM), inactives show at the highest dose activity change, negative = inhibition, most hits filed as inhibitors. AID 1461. actives 1% (n = 220,000). CHO-NPSR cells, cAMP TR-FRET, antagonist mode; note: potency is the fitted concentration of half-maximal effect; % is set by controls: 0 for no effect and ±100 for the full control effect; nearly all actives have a fitted effect of over 50% in size
TSHR antag = antagonists of human thyroid stimulating hormone receptor; P16473; TSHR-expressing cells, TSH-stimulated cAMP HTRF, 2 h; stronger effect = lower value; activity change, negative = inhibition, % at 11.5 µM; actives 0.2% (n = 330,000); AID 504810;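 active = activity change below a set negative limit, meaning inhibition stronger than a set level, cut at about -70% in these data; inconclusive = activity change between two set negative limits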; note: % is set by controls: 0 for no effect and ±100 for the full control effect
Target sequence (P16473 whole entry, looked up): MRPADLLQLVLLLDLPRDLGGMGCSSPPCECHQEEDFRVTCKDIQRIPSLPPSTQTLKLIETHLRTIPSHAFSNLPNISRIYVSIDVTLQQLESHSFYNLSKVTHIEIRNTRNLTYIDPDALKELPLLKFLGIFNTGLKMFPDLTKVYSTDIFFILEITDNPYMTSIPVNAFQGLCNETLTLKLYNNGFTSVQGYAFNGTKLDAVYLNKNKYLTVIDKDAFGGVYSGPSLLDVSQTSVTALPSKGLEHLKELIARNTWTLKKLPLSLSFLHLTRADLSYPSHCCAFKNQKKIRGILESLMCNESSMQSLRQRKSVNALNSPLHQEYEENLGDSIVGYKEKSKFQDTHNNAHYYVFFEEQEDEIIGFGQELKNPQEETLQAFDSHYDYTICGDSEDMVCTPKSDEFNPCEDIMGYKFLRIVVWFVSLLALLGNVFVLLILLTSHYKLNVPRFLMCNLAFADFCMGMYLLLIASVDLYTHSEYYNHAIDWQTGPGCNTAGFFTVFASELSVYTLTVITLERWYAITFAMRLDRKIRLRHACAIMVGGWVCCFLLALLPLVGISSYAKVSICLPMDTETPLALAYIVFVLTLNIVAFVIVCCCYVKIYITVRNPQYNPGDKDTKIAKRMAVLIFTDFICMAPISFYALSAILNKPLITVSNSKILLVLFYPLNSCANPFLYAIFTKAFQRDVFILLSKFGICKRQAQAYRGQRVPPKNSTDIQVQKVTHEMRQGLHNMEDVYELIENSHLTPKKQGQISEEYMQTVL
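Competitive HTRF cAMP read-out (cryptate anti-cAMP antibody, cAMP-d2; 30 min, room temperature) in freshly harvested TSHR cells. Compounds added before TSH at EC80 (4nM final), followed by 2 hours' incubation at 37 deg C.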
RXFP1 antag = RXFP1 (human) relaxin receptor antagonism | actives 0.59% (n = 350,000) | activity change, negative = inhibition, % at 57.5 µM | Q9HBX9 | AID 1259400 | HEK293-RXFP1, relaxin-stimulated cAMP HTRF, 30 min; stronger effect = lower value;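 active = activity change of -60% or lower, but not beyond a set lower limit; inconclusive = change between -60% and -40%, or beyond the set limit; inactive = change above -40%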; note: % is set by controls: 0 for no effect and ±100 for the full control effect
GLP1R cytotox = cytotoxicity in counter-screen for GLP-1R inverse agonists; Potency, µM (highest dose often 38.3 µM), for the others: at the highest dose activity change, negative = inhibition, hits mostly inhibitors; actives 0.13% (n = 410,000); AID 624418; HEK293 cAMP-luciferase reporter cells, luminescence, 24 h;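 note: loss of luciferase light is scored as toxicity; potency is the fitted concentration of half-maximal effect; % is set by controls: 0 for no effect and ±100 for the full control effect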
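Cells in DMEM/10% Nu serum/1% pen-strep, 1536-well format. Pre-incubated 12 h, dosed with 23 nL compound, incubated a further 24 h. Luciferase detection, 12 min at room temp, luminescence.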
PTHR1 agonist = PTHR1 (human) receptor agonism | HEK293 GP2 PTHR1 cells, GloSensor cAMP luminescence, 1 h | actives 0.075% (n = 410,000) | Q03431 | Potency, µM (titrated, usually from 115 µM), for inactives: at the highest dose activation, hits mostly activators; note: potency is the fitted concentration of half-maximal effect; nearly all actives have a fitted effect of over 55% in size
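HEK-293-derived GP2 cells expressing PTHR1 and a GloSensor cAMP reporter, 3,000/well, plated overnight, given luciferin plus IBMX (each 0.5 mM as added) for 1 h at 37 °C, then compound for 1 h at 37 °C. Luminescence was read after 15 min at room temperature.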
Numbers without * were called inactive; i = inactive; u = inconclusive; x = no result given; [ ] = remark or other dose. Unless noted, calls come from the whole dose curve; as a rule, active = well fitted curve in the direction sought with a large enough effect; inconclusive = small, poorly fitted or top-dose-only effect, or another doubt; inactive = no such curve, though single readings can be large; an effect the other way counts as inactive or inconclusive.

SMILES | RXFP1 agonist | NPSR antagonist | TSHR antag | RXFP1 antag | GLP1R cytotox | PTHR1 agonist
CCCC1=Nc2cc(C(=O)NCCN3CCOCC3)ccc2Sc2ccccc21 | -4% | x | 6 | -100* | -1% | -18%
Cc1cccc(NC(=O)CSc2ccc3nnc(-c4cccnc4)n3n2)c1 | u | x | 6 | -2 | 10% | -5%
N=c1c2c(-c3ccccc3)c(-c3ccccc3)n(Cc3ccco3)c2ncn1CCCn1ccnc1 | 2% | -17% | 0 | -15 | u | -6%
COc1ccc(CCNC(=O)C2CC(=O)N(CCc3ccccc3)C2)cc1OC (stereo not drawn) | -1% | -2% | 2 | 12 | 5% | -11%
O=C(OCc1nnc(-c2ccccc2)o1)c1ccc(Br)o1 | 0% | x | x | -73* | 13% | -13%
COc1cc(C2c3c(-c4ccccc4O)n[nH]c3C(=O)N2Cc2ccco2)ccc1OCC(C)C (stereo not drawn) | 2% | x | x | -68* | -21% | -13%
COC(=O)Cc1c(C)c2c(O)cc(C)cc2oc1=O | 16µM* | u | x | 33 | 211% | i
COc1ccccc1CNC(=O)CSc1ncc2c(n1)-c1ccc(Cl)cc1N(Cc1ccccc1)S2(=O)=O | 4.5µM* | x | x | 7 | -8% | i
CCOC(=O)c1ccc(NC(=S)Nc2ccccn2)cc1 | 3% | -8%[46.1 µM] | -13 | 5 | 5.6µM* | 2%[57.5 µM]
CC1(C)O[C@@H]2[C@H](O1)[C@@H](COS(=O)(=O)O)O[C@H]2n1cnc2c(N)ncnc21 | 16µM* | x | 408 | x | x | x
CC(=O)Cn1ncc(Br)c(Br)c1=O | 11% | -18% | 15 | 21 | -33% | i
CCOC(=O)c1c(CSc2ccccc2)n(C)c2cc(Br)c(O)c(CN(C)C)c12 | 0% | 32%[7.67 µM] | -11 | -39 | -21% | -8%
CCn1c(SCc2ccc(F)cc2Cl)nc(=O)c2c(C(=O)OC)cc(C3CC3)nc21 | 0% | x | x | -84* | -20% | -66%
COC(=O)C1N[C@@H]([C@@H](NC(=O)COc2ccccc2)C(=O)NCc2ccsc2)SC1(C)C (stereo partly drawn) | x | x | x | x | 10% | -6%
Cc1ccc(C(=O)NCCNc2ncc(C(F)(F)F)cc2Cl)cc1[N+](=O)[O-] | 1% | x | -113* | -15 | 3% | -14%
COc1ccc(-c2cc(C(F)(F)F)nc(N)n2)cc1 | -1% | 3% | -9 | -61* | -2% | i
COc1cc(C(=O)Nc2cccc(-c3nnc(-c4ccco4)o3)c2)ccc1OC(C)=O | 4% | -11% | -14 | -65* | u | -41%
O=c1c2c3nc4ccccc4nc3n(Cc3ccccc3)c2ncn1Cc1ccco1 | 2% | 10µM* | -6 | u | -26% | -20%[57.5 µM]
CCOC(=O)c1cccc(NC(=O)CSc2ncc3c(n2)-c2ccc(Cl)cc2N(Cc2ccccc2)S3(=O)=O)c1 | 32µM* | x | x | x | 4% | 0%
COc1ccc(Cl)cc1-c1nc(-c2ccc(NC(=O)c3cccs3)cc2)no1 | 6% | -8% | -26 | -14 | 3%[1.53 µM] | -16%
Cc1cc(-c2ccccc2)nc2cc(C(=O)Nc3cc(C(F)(F)F)ccc3Cl)nn12 | 1% | x | x | 1 | -6% | -15%
O=C(NCc1ccccn1)c1ccc(Cn2c(=S)[nH]c3ccc(Br)cc3c2=O)cc1 | 2% | -28% | -2 | -12 | 9%[7.66 µM] | i
Cc1cc(C(=O)COC(=O)c2ccc(NC(=O)CC#N)cc2)c(C)n1-c1ccc(OC(F)F)cc1 | x | x | -19 | -62* | -14% | -44%
CC(=O)NC(c1ccco1)c1cc(Cl)c2ccc(N3CCCCC3)nc2c1O (stereo not drawn) | 0% | x | 7 | x | x | x
C[C@@H]1C[C@H]2[C@@H]3CCC4=CC(=O)C=C[C@]4(C)[C@@]3(F)[C@@H](O)C[C@]2(C)[C@@]1(O)C(=O)COC(=O)c1ccncc1 | x | x | x | -11 | x | x
SMILES | RXFP1 agonist | NPSR antagonist | TSHR antag | RXFP1 antag | GLP1R cytotox | PTHR1 agonist
NC(=O)c1cc[n+](CC2=C(C(=O)[O-])N3C(=O)[C@@H](NC(=O)Cc4cccs4)[C@H]3SC2)cc1 | x | x | x | -12 | x | x
O=C(COc1ccccc1)N=C1SC2CS(=O)(=O)CC2N1c1ccc(F)cc1F (stereo not drawn) | 1% | x | -6 | 4 | -4% | i
Cc1cc(C=O)c(C)n1-c1ccc(NC2CCCC2)c([N+](=O)[O-])c1 | 0% | -16%[46.1 µM] | -100* | -65* | -22% | -25%
CCCC(=O)Nc1ncnc2c1ncn2[C@@H]1O[C@@H]2COP(=O)(O)O[C@H]2[C@H]1OC(=O)CCC | 0.16µM* | u | 254 | x | -3% | -36%
CCOc1ccc(N2CC(NC(=O)CCc3ccccc3)CC2=O)cc1 (stereo not drawn) | -2% | x | x | -1 | -1% | i
Cn1cnc2c(F)c(Nc3ccc(Br)cc3Cl)c(C(=O)NOCCO)cc21 | x | x | x | -6 | x | x
S=C(Nc1ccc(Cl)c(Cl)c1)NC1CCCCC1 | 3% | u | -42 | -5 | 13µM* | -9%[57.5 µM]
CN(C)C1C(=O)C(C(N)=O)=C(O)[C@@]2(O)C(=O)C3=C(O)c4c(O)ccc(Cl)c4[C@@H](O)C3C[C@@H]12 (stereo partly drawn) | x | 4%[46.1 µM] | x | x | x | x
Fc1ccc(NC(=S)SCc2ccc3c(c2)OCO3)cc1F | x | x | x | 12 | -10% | -87%
COc1ccccc1NC(=O)c1nc(S(=O)(=O)Cc2ccccc2)ncc1Cl | 2% | x | -78* | u | 4% | -21%
CSc1ccc(C(=O)N2CCc3ccc(NC(=O)c4ccccn4)cc3C2)cc1 | -1% | x | 2 | -69* | u | -91%
O=C(Cc1ccccc1)N/N=C/c1ccc2cccc(O)c2n1 | 0% | -5% | 10 | -20 | 5.6µM* | -6%
Cc1nnc2ccc(-c3cccc(NC(=O)c4ccc(Br)o4)c3)nn12 | 10% | -2% | -22 | -75* | -27% | i
O=C(Nc1ccc(C(O)(C(F)(F)F)C(F)(F)F)cc1)c1ccc(Cl)c([N+](=O)[O-])c1 | -2% | u | -22 | -89* | u | -52%
CCCCCCCCCCCCCCCCCCNC(=O)OC1CCN(C(=O)OC[C@H](COC(=O)N(Cc2cccc[n+]2CC)C(=O)c2ccccc2OC)OC)CC1 | x | x | x | -26 | x | x
CCCCN(CC)S(=O)(=O)c1ccc(C(=O)N(CCCN(C)C)c2nc3cc(C)cc(C)c3s2)cc1 | 1% | 10µM* | -3 | u | u | -1%
Cc1nc2ccccc2n1CC(O)Cn1c2ccccc2c2ccccc21 (stereo not drawn) | 0% | -20%[46.1 µM] | 21 | 2 | 11% | 16µM*
Cc1ccc(S(=O)(=O)N2[C@@H](c3ccccc3F)C(C(=O)O)=CC[C@H]2c2ccc(Cl)c(Cl)c2)cc1 | -1% | x | -92* | x | 3% | i
COc1ccc(CCC(=O)NCCOc2ccccc2Cl)cc1 | x | x | x | 7 | 1% | -2%
COc1ccc(N2CCN(C(=O)c3cc4c(C)nc5ccccc5c4o3)CC2)cc1 | 0% | x | -4 | -76* | u | -16%

Screens deposited in PubChem by National Center for Advancing Translational Sciences (NCATS).
